Bioassay records as filed in PubChem.
TMEM16A inh = inhibitors of mouse TMEM16A calcium-activated chloride channel; HEK293 TMEM16A/YFP iodide influx fluorescence, ionomycin; normalized B-score (activity score, 25-100; higher = stronger inhibition) at 10 µM; 310,000 tested, 1.2% active; AID 588511;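 active means ratio plate-corrected score three or more library SD toward inhibition, starting fluorescence score within five deviations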;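 further: score derived from kinetic fluorescence span divided by baseline fluorescence per well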
HTR2A ag = activates the mouse 5-HT2A serotonin receptor. P35363. CHO-K1 mHTR2A beta-arrestin complementation, luminescence; percent of 30 µM serotonin response. activation, % at 7.6 µM. 360,000 tested, 0.66% active. AID 624169;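 active means activation above a run cutoff, the mean activation of all tested compounds plus 3 SD, cut at about 14% in these data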;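 further: 0% = plate median of compound wells and 100% = 30 µM serotonin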
Target sequence (P35363 whole entry, looked up): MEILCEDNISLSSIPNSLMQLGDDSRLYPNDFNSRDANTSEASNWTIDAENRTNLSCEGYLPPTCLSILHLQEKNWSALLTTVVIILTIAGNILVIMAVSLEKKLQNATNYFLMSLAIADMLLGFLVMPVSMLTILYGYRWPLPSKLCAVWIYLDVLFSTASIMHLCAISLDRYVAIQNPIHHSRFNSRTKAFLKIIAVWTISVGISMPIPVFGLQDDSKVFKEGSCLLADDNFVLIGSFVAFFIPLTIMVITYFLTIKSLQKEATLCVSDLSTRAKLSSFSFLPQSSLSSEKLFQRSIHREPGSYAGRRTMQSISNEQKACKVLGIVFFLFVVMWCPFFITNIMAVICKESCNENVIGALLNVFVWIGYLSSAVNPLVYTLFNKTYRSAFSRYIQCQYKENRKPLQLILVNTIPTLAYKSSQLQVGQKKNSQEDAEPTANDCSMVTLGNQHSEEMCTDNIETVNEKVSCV
TLR4-MyD88 BLA = blocks binding of human TLR4 to MyD88; O00206+Q99836; inhibition, % at 8.4 µM; AID 861; HeLa CL3-4 TLR4/MyD88 BLA complementation, FRET ratio; 200,000 tested, 0.18% active; in the data active means inhibition above about 25%;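 further: 0% = vehicle and 100% = reference inhibitor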
ANO1 activ = activates or potentiates the mouse TMEM16A chloride channel. 340,000 tested, 0.3% active. Q8BHY3. B-score at 10 µM. HEK293 TMEM16A/YFP-H148Q/I152L, iodide quench fluorescence; stronger effect = lower value;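 active means fluorescence-ratio B-score plate-corrected deviation score at least 3 library SD below zero, with starting fluorescence score within 5 deviations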;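 further: channel opened by trigger with iodide after compound preincubation; score built on the fluorescence ratio of max minus min over baseline; more negative score means more quench and so TMEM16A activation or potentiation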
TLR9-MyD88 inh = blocks human TLR9 binding to MyD88; CHO BLA complementation TLR9-MyD88, CCF4 FRET ratio; inhibition, % at 4.98 µM; 340,000 tested, 0.21% active; AID 504734;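 active means inhibition above the mean over all tested compounds plus 3 SD, cut at about 21% in these data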;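 further: 0% = DMSO only wells and 100% = clavulanate BLA inhibitor control wells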
NOD2 RIPK2 PPI = blocks binding of human NOD2 to RIPK2; AID 624267; O43353; 360,000 tested, 0.38% active; CHO BLA complementation NOD2-RIPK2, CCF4 ratio; inhibition, % at 4.98 µM; in the data active means inhibition above about 21%;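 further: 0% = vehicle only and 100% = reference blocker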
* = called active by the depositor. The list is not random: actives were taken first. Their share in the collection is about 2.4%.

`C[C@H]1CN=C(Nc2ccccc2)N1CC1CCCCCC1` gave TMEM16A inh inactive, HTR2A ag -5, ANO1 activ -6.7*, TLR9-MyD88 inh 5 and NOD2 RIPK2 PPI 10.
Screening CN(C)C(=O)c1ccc(NC(=O)c2cccc(S(=O)(=O)N3CCCc4ccccc43)c2)cc1 returned TMEM16A inh inactive, HTR2A ag -1, ANO1 activ inactive, TLR9-MyD88 inh -8 and NOD2 RIPK2 PPI -6.
For CCCn1nc([N+](=O)[O-])c(C(C#N)c2nc3ccccc3s2)c(Cl)c1=O (configuration not stated) the results were TMEM16A inh 100*, HTR2A ag -2, TLR4-MyD88 BLA -12, ANO1 activ inactive, TLR9-MyD88 inh 8 and NOD2 RIPK2 PPI -7.
CC(C)Cn1c(N)c(C(=O)COC(=O)CCc2nc3ccccc3c(=O)[nH]2)c(=O)n(C)c1=O was read as HTR2A ag 6, ANO1 activ inactive, TLR9-MyD88 inh -10 and NOD2 RIPK2 PPI -11.
`CC(C)(C)c1ccc(-c2noc(CCC(=O)NCc3ccco3)n2)cc1` gave TMEM16A inh inactive, HTR2A ag 1, TLR4-MyD88 BLA -19, ANO1 activ inactive, TLR9-MyD88 inh -7 and NOD2 RIPK2 PPI -3.
`COCCCN(CCC#N)C(=O)c1c(-c2c(Cl)cccc2Cl)noc1C` gave TMEM16A inh inactive, HTR2A ag 3, ANO1 activ inactive, TLR9-MyD88 inh -6 and NOD2 RIPK2 PPI 5.
`O=C(NNC(=O)c1cc(-c2cccnc2)nc2ccccc12)Nc1ccc(Cl)cc1` gave TMEM16A inh inactive, HTR2A ag -5, TLR4-MyD88 BLA 6, ANO1 activ inactive, TLR9-MyD88 inh 2 and NOD2 RIPK2 PPI -2.
Cc1ccc(-c2nn(-c3ccccc3)cc2CSC(=N)N)cc1 was read as TMEM16A inh 25*, HTR2A ag -3, TLR4-MyD88 BLA 3, ANO1 activ inactive, TLR9-MyD88 inh -8 and NOD2 RIPK2 PPI 10.
O=C1c2ccccc2S(=O)(=O)c2cc(C(=O)N(c3ccccn3)c3ccccn3)ccc21 was read as TMEM16A inh inactive, HTR2A ag 5, TLR4-MyD88 BLA 1, ANO1 activ -7.5*, TLR9-MyD88 inh 2 and NOD2 RIPK2 PPI -7.
For CC(C)C[C@@H](CN1CCC[C@H]1CN1C(=O)C(=O)NC[C@@H]1Cc1ccc(O)cc1)N1C[C@H](Cc2ccccc2)N(CC2CCCCC2)C(=O)C1=O the results were HTR2A ag -2 and NOD2 RIPK2 PPI 3.
For O=C1CC(c2ccc3c(c2)OCO3)c2cc3c(cc2N1)OCCO3 (configuration not stated) the results were TMEM16A inh inactive, HTR2A ag -1, TLR4-MyD88 BLA -9, ANO1 activ -5.1*, TLR9-MyD88 inh -6 and NOD2 RIPK2 PPI -1.
Screening O=C(Nc1ccc(Cl)c(Cl)c1)c1ccc(Cl)c(Cl)c1 returned TMEM16A inh inactive, HTR2A ag 0, ANO1 activ inactive, TLR9-MyD88 inh 5 and NOD2 RIPK2 PPI -6.
Screening COc1ccc([C@@H]2[C@@H]3C(=O)N(C(C)(C)C)C(=O)[C@@H]3[C@]3(C)C(=O)N(c4cccc(Br)c4)C(=O)N23)cc1 returned TMEM16A inh inactive, HTR2A ag 4, ANO1 activ -11*, TLR9-MyD88 inh -4 and NOD2 RIPK2 PPI 8.
For Cc1ccc(S(=O)(=O)N/N=C2/CC(c3ccccc3)Oc3ccccc32)cc1[N+](=O)[O-] (configuration not stated) the results were TMEM16A inh 100*, HTR2A ag -6, TLR4-MyD88 BLA 3, ANO1 activ inactive, TLR9-MyD88 inh 7 and NOD2 RIPK2 PPI -1.
Screening CCOC(=O)C1CCN(S(=O)(=O)c2ccc3c4c(cccc24)C(=O)N3)CC1 returned TMEM16A inh inactive, HTR2A ag -2, TLR4-MyD88 BLA 8, ANO1 activ inactive, TLR9-MyD88 inh 4 and NOD2 RIPK2 PPI 1.
`O=C(CSc1ncnc2sc3c(c12)CCCC3)c1ccccc1` gave TMEM16A inh inactive, HTR2A ag 1, TLR4-MyD88 BLA -8, ANO1 activ -5*, TLR9-MyD88 inh -5 and NOD2 RIPK2 PPI 0.
Screening COc1cc2ccccc2cc1C(=O)N(CCN(C)C)c1nc2c(F)cc(F)cc2s1 returned TMEM16A inh 25*, HTR2A ag -7, ANO1 activ inactive, TLR9-MyD88 inh -11 and NOD2 RIPK2 PPI -1.
